From PubChem BioAssay AID1159580 (chemical genetic matrix, 2015)
About 2,000 (36%) of roughly 5,500 compounds were called active. Not shown: some 18% with an inconclusive outcome. Rule as the data show it: active = normalized growth mostly below about 0.91 (no sharp cut-off); inconclusive = no clear call, values can overlap the other calls; inactive = mostly above about 0.92. The list shows a part of the results.

Test: chemical genetic growth profiling, strain panel (AID 1159580);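 also: tested at 20 µM; growth read once vehicle control cultures reached saturation at 30 °C; 1 = growth at the plate median or of vehicle wells; lower values mean less growth of the strain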
Conditions: growth OD

Measured: normalized growth

Clc1ccc(C(OCCN2CCCCC2)c2ccccc2)cc1 (centres undefined)
inactive: S. cerevisiae deletion strains, locus YJR043C, strain POL32, stronger effect = lower value 1.02 | S. cerevisiae deletion strains, locus YJR075W, strain HOC1, stronger effect = lower value 0.948 | S. cerevisiae deletion strains, locus YKL009W, strain mrt4, stronger effect = lower value 0.996 | S. cerevisiae deletion strains, locus YKL068W, stronger effect = lower value 1 | S. cerevisiae deletion strains, locus YKL085W, strain MDH1 (second series), stronger effect = lower value 0.997 | S. cerevisiae deletion strains, locus YKL085W, strain MDH1, stronger effect = lower value 0.997 | S. cerevisiae deletion strains, locus YKL160W, strain elf1, stronger effect = lower value 1.02 | S. cerevisiae deletion strains, locus YKL190W, strain CNB1, stronger effect = lower value 1.01 | S. cerevisiae deletion strains, locus YKR001C, strain vps1, stronger effect = lower value 0.994 | S. cerevisiae deletion strains, locus YKR026C, strain gcn3, stronger effect = lower value 1.02 | S. cerevisiae deletion strains, locus YKR091W, strain srl3, stronger effect = lower value 1.02 | S. cerevisiae deletion strains, locus YLL001W, strain dnm1, stronger effect = lower value 1.02 | S. cerevisiae deletion strains, locus YLL026W, stronger effect = lower value 1.02 | S. cerevisiae deletion strains, locus YLL041C, strain sdh2, stronger effect = lower value 1.01 | S. cerevisiae deletion strains, locus YLR027C, strain aat2, stronger effect = lower value 1.02 | S. cerevisiae deletion strains, locus YLR039C, strain RIC1, stronger effect = lower value 1.26 | S. cerevisiae deletion strains, locus YLR058C, strain SHM2, stronger effect = lower value 1 | S. cerevisiae deletion strains, locus YLR102C, strain apc9, stronger effect = lower value 0.999 | S. cerevisiae deletion strains, locus YLR221C, strain rsa3, stronger effect = lower value 1.01 | S. cerevisiae deletion strains, locus YLR258W, strain gsy2, stronger effect = lower value 1.02 | S. cerevisiae deletion strains, locus YLR262C, strain YPT6 (second series), stronger effect = lower value 1.07 | S. cerevisiae deletion strains, locus YLR262C, strain YPT6, stronger effect = lower value 1.27 | S. cerevisiae deletion strains, locus YLR268W, strain sec22, stronger effect = lower value 0.96 | S. cerevisiae deletion strains, locus YLR320W, strain mms22, stronger effect = lower value 1.01 | S. cerevisiae deletion strains, locus YLR330W, strain CHS5, stronger effect = lower value 1.01 | S. cerevisiae deletion strains, locus YLR342W, strain FKS1 (second series), stronger effect = lower value 0.907 | S. cerevisiae deletion strains, locus YLR342W, strain FKS1, stronger effect = lower value 1.04 | S. cerevisiae deletion strains, locus YLR357W, strain rsc2, stronger effect = lower value 1.02 | S. cerevisiae deletion strains, locus YLR370C, strain arc18, stronger effect = lower value 1 | S. cerevisiae deletion strains, locus YLR371W, strain rom2, stronger effect = lower value 1.01 | S. cerevisiae deletion strains, locus YLR384C, strain iki3, stronger effect = lower value 1.01 | S. cerevisiae deletion strains, locus YLR418C, strain cdc73, stronger effect = lower value 0.852 | S. cerevisiae deletion strains, locus YML016C, strain PPZ1, stronger effect = lower value 0.999 | S. cerevisiae deletion strains, locus YML032C, strain rad52, stronger effect = lower value 0.979 | S. cerevisiae deletion strains, locus YML120C, strain ndi1, stronger effect = lower value 1.01 | S. cerevisiae deletion strains, locus YML124C, strain tub3, stronger effect = lower value 1.01 | S. cerevisiae deletion strains, locus YMR058W, strain fet3, stronger effect = lower value 1.02 | S. cerevisiae deletion strains, locus YMR078C, strain ctf18, stronger effect = lower value 1 | S. cerevisiae deletion strains, locus YMR125W, strain sto1, stronger effect = lower value 1.03 | S. cerevisiae deletion strains, locus YMR129W, stronger effect = lower value 1.03 | S. cerevisiae deletion strains, locus YMR205C, strain PFK2, stronger effect = lower value 1.01 | S. cerevisiae deletion strains, locus YMR223W, strain ubp8, stronger effect = lower value 0.987 | S. cerevisiae deletion strains, locus YMR231W, strain pep5, stronger effect = lower value 1.02 | S. cerevisiae deletion strains, locus YMR263W, strain SAP30, stronger effect = lower value 0.977 | S. cerevisiae deletion strains, locus YMR307W, strain GAS1, stronger effect = lower value 1.12 | S. cerevisiae deletion strains, locus YNL067W, strain RPL9B, stronger effect = lower value 0.98 | S. cerevisiae deletion strains, locus YNL071W, strain lat1, stronger effect = lower value 1.02 | S. cerevisiae deletion strains, locus YNL128W, strain TEP1, stronger effect = lower value 0.955 | S. cerevisiae deletion strains, locus YNL153C, strain GIM3, stronger effect = lower value 0.971 | S. cerevisiae deletion strains, locus YNL209W, strain ssb2, stronger effect = lower value 1.03 | S. cerevisiae deletion strains, locus YNL233W, strain BNI4, stronger effect = lower value 0.986 | S. cerevisiae deletion strains, locus YNL248C, strain rpa49, stronger effect = lower value 1.03 | S. cerevisiae deletion strains, locus YNL250W, strain rad50, stronger effect = lower value 0.991 | S. cerevisiae deletion strains, locus YNL271C, strain bni1, stronger effect = lower value 0.997 | S. cerevisiae deletion strains, locus YNL298W, strain CLA4, stronger effect = lower value 1 | S. cerevisiae deletion strains, locus YNL307C, strain MCK1, stronger effect = lower value 0.992 | S. cerevisiae deletion strains, locus YNL322C, strain KRE1 (second series), stronger effect = lower value 1.03 | S. cerevisiae deletion strains, locus YNL322C, strain KRE1, stronger effect = lower value 1.01 | S. cerevisiae deletion strains, locus YNR049C, strain mso1, stronger effect = lower value 0.999 | S. cerevisiae deletion strains, locus YNR052C, strain pop2, stronger effect = lower value 0.965 | S. cerevisiae deletion strains, locus YOL006C, strain TOP1, stronger effect = lower value 0.592 | S. cerevisiae deletion strains, locus YOL012C, strain htz1 0.731 | S. cerevisiae deletion strains, locus YOL147C, strain pex11, stronger effect = lower value 0.997 | S. cerevisiae deletion strains, locus YOR001W, strain rrp6, stronger effect = lower value 1.02 | S. cerevisiae deletion strains, locus YOR061W, strain CKA2, stronger effect = lower value 1 | S. cerevisiae deletion strains, locus YOR069W, strain VPS5, stronger effect = lower value 0.997 | S. cerevisiae deletion strains, locus YOR070C, strain gyp1, stronger effect = lower value 1.03 | S. cerevisiae deletion strains, locus YOR080W, strain dia2, stronger effect = lower value 1.02 | S. cerevisiae deletion strains, locus YOR083W, strain WHI5, stronger effect = lower value 1.02 | S. cerevisiae deletion strains, locus YOR106W, strain vam3, stronger effect = lower value 1.01 | S. cerevisiae deletion strains, locus YOR136W, strain idh2, stronger effect = lower value 1 | S. cerevisiae deletion strains, locus YOR144C, strain elg1, stronger effect = lower value 1 | S. cerevisiae deletion strains, locus YOR184W, strain ser1, stronger effect = lower value 1.04 | S. cerevisiae deletion strains, locus YOR265W, strain rbl2, stronger effect = lower value 1.01 | S. cerevisiae deletion strains, locus YOR270C, strain vph1, stronger effect = lower value 0.797 | S. cerevisiae deletion strains, locus YOR290C, strain snf2, stronger effect = lower value 1.01 | S. cerevisiae deletion strains, locus YOR316C, strain cot1, stronger effect = lower value 1 | S. cerevisiae deletion strains, locus YPL051W, strain arl3, stronger effect = lower value 1.01 | S. cerevisiae deletion strains, locus YPL055C, strain LGE1, stronger effect = lower value 0.958 | S. cerevisiae deletion strains, locus YPL078C, strain atp4, stronger effect = lower value 1.02 | S. cerevisiae deletion strains, locus YPL106C, strain sse1, stronger effect = lower value 1.02 | S. cerevisiae deletion strains, locus YPL240C, strain hsp82, stronger effect = lower value 1.01 | S. cerevisiae deletion strains, locus YPL241C, strain CIN2, stronger effect = lower value 1 | S. cerevisiae deletion strains, locus YPR119W, strain clb2, stronger effect = lower value 1 | S. cerevisiae deletion strains, locus YPR141C, strain kar3, stronger effect = lower value 0.993 | S. cerevisiae deletion strains, locus YPR163C, strain tif3, stronger effect = lower value 0.981 | S. cerevisiae deletion strains, locus YPR167C, strain met16, stronger effect = lower value 1 | S. cerevisiae deletion strains, strain wtn01, stronger effect = lower value 0.974 | S. cerevisiae strains, strain wild type, stronger effect = lower value 0.988
